Test results reported in PubChem BioAssay (Tox21).
Where “and” joins values, the source holds several entries; their conditions need not be identical. Equal entries are not always repeated. Records with an inconclusive call do not appear. A structure can be active in one record and inactive in another. Calls of active or inactive are those of the source. The call rests on the fitted dose curve; in most records, active means well fitted curve in the direction sought with a large enough effect in the repeat runs; inconclusive means weak or mixed curves; inactive means no such curve, though single readings can be large; an effect the other way counts as inactive or inconclusive.

Key:
[1] = A CellTox Green Cytotoxicity Assay to monitor cytotoxicity in HEK293 cells - 40 hour (AID 1224871); further: nearly all actives have a fitted effect of over 45% in size
In short: (§1)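 Cytotoxicity was tracked continuously in HEK293 cells by a DNA-binding dye excluded from viable cells. Compounds were transferred in DMSO 5 h after seeding; fluorescence was recorded at intervals up to 40 h.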

[2] = qHTS RealTime-Glo MT Cell Viability Assay in HEK293 cells - 16 hour (AID 1224872); further: nearly all actives have a fitted effect of over 50% in size; further: potency means the concentration at half of the fitted maximal effect
In short: (§2)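 Nonlytic real-time viability readout: viable cells convert prosubstrate to NanoLuc substrate, giving luminescence proportional to live cell number. HEK293, 600 cells/well, compound added after 5 h, continuous culture at 37 C.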

[3] = qHTS RealTime-Glo MT Cell Viability Assay in HepG2 cells - 8 hour (AID 1224873); further: nearly all actives have a fitted effect of over 55% in size; further: potency means the concentration at half of the fitted maximal effect
In short: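 Real-time viability: cells seeded at 600 per well together with NanoLuc and cell-permeant prosubstrate, compounds added after 5 h incubation. Luminescence tracked at 0, 8, 16, 24, 32 and 40 h of exposure.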

[4] = qHTS RealTime-Glo MT Cell Viability Assay in HEK293 cells - 40 hour (AID 1224874); conditions: RealTime-Glo luminescence; max response: stronger effect = lower value; further: nearly all actives have a fitted effect of over 50% in size; further: potency means the concentration at half of the fitted maximal effect
In short: (§3)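 Nonlytic bioluminescent viability monitoring. HEK293 at 600 cells/well with reagent; 5 h settle; compound transfer by pintool; plates held at 37 C and read at set time points.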

[5] = A CellTox Green Cytotoxicity Assay to monitor cytotoxicity in HEK293 cells - 24 hour (AID 1224875); further: series mostly up to about 77 µM; nearly all actives have a fitted effect of over 45% in size
In short: as §1

[6] = A CellTox Green Cytotoxicity Assay to monitor cytotoxicity in HepG2 cells - 16 hour (AID 1224876); further: nearly all actives have a fitted effect of over 45% in size
In short: (§4)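 Real-time, homogeneous cytotoxicity readout: dead-cell DNA staining by CellTox Green in HepG2 monolayers, fluorescence measured at timed intervals up to 40 h of continuous compound exposure.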

[7] = A CellTox Green Cytotoxicity Assay to monitor cytotoxicity in HepG2 cells - 24 hour (AID 1224878); further: nearly all actives have a fitted effect of over 45% in size
In short: as §4

[8] = A CellTox Green Cytotoxicity Assay to monitor cytotoxicity in HepG2 cells - 40 hour (AID 1224879); further: nearly all actives have a fitted effect of over 40% in size; further: potency means the concentration at half of the fitted maximal effect
In short: as §4

[9] = qHTS RealTime-Glo MT Cell Viability Assay in HEK293 cells - 0 hour (AID 1224880)
In short: as §3

[10] = A CellTox Green Cytotoxicity Assay to monitor cytotoxicity in HEK293 cells - 32 hour (AID 1224881); further: nearly all actives have a fitted effect of over 40% in size
In short: as §1

[11] = A CellTox Green Cytotoxicity Assay to monitor cytotoxicity in HepG2 cells - 0 hour (AID 1224882); further: nearly all actives have a fitted effect of over 35% in size
In short: as §4

[12] = A CellTox Green Cytotoxicity Assay to monitor cytotoxicity in HepG2 cells - 32 hour (AID 1224883); further: nearly all actives have a fitted effect of over 50% in size; further: potency means the concentration at half of the fitted maximal effect
In short: as §4

[13] = A CellTox Green Cytotoxicity Assay to monitor cytotoxicity in HEK293 cells - 8 hour (AID 1224884); further: nearly all actives have a fitted effect of over 35% in size
In short: as §1

[14] = qHTS RealTime-Glo MT Cell Viability Assay in HepG2 cells - 16 hour (AID 1224885); further: nearly all actives have a fitted effect of over 50% in size
In short: (§5)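 Luminescence read-out: viable HepG2 cells reduce a prosubstrate to a NanoLuc substrate, giving a signal proportional to live cell number. Reads taken at 0, 8, 16, 24, 32 and 40 h of compound exposure at 37 C.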

[15] = qHTS RealTime-Glo MT Cell Viability Assay in HEK293 cells - 24 hour (AID 1224886); further: nearly all actives have a fitted effect of over 50% in size; further: potency means the concentration at half of the fitted maximal effect
In short: as §2

[16] = qHTS RealTime-Glo MT Cell Viability Assay in HEK293 cells - 8 hour (AID 1224887); further: nearly all actives have a fitted effect of over 50% in size; further: potency means the concentration at half of the fitted maximal effect
In short: as §3

[17] = A CellTox Green Cytotoxicity Assay to monitor cytotoxicity in HEK293 cells - 16 hour (AID 1224888); further: nearly all actives have a fitted effect of over 35% in size
In short: as §1

[18] = qHTS RealTime-Glo MT Cell Viability Assay in HepG2 cells - 0 hour (AID 1224889); further: nearly all actives have a fitted effect of over 50% in size
In short: as §5

[19] = A CellTox Green Cytotoxicity Assay to monitor cytotoxicity in HepG2 cells - 8 hour (AID 1224890); further: nearly all actives have a fitted effect of over 45% in size
In short: as §4

[20] = qHTS RealTime-Glo MT Cell Viability Assay in HepG2 cells - 32 hour (AID 1224877); further: nearly all actives have a fitted effect of over 55% in size
In short: as §5
On the % scale 0 is the no-effect control and ±100 the full control effect.

Cc1cccc([N+](=O)[O-])c1C(=O)O
inactive: Potency [1] | Potency [2] | Potency [3] | max response [4] -0.164% | Potency [5] | Potency [6] | Potency [7] | Potency [8] | Potency [9] | Potency [10] | Potency [11] | Potency [12] | Potency [13] | Potency [14] | Potency [15] | Potency [16] | Potency [17] | Potency [18] | Potency [19]

CCn1cc(C(=O)O)c(=O)c2cc(F)c(N3CCNC(C)C3)c(F)c21 (centres undefined)
inactive: Potency [1] | Potency [2] | Potency [3] | max response [4] 14.9% | Potency [5] | Potency [6] | Potency [20] | Potency [8] | Potency [9] | Potency [11] | Potency [12] | Potency [13] | Potency [15] | Potency [16] | Potency [17] | Potency [18] | Potency [19]

COc1ccc(COC(C)=O)cc1
inactive: Potency [1] | Potency [2] | Potency [3] | max response [4] 5.85% | Potency [5] | Potency [6] | Potency [20] | Potency [8] | Potency [9] | Potency [11] | Potency [12] | Potency [13] | Potency [14] | Potency [15] | Potency [16] | Potency [17] | Potency [19]

c1ccc2c(c1)CCCC2C1=NCCN1 (centres undefined)
inactive: Potency [1] | Potency [2] | Potency [3] | max response [4] 3.27% | Potency [5] | Potency [6] | Potency [7] | Potency [8] | Potency [9] | Potency [10] | Potency [11] | Potency [12] | Potency [13] | Potency [14] | Potency [15] | Potency [16] | Potency [17] | Potency [18] | Potency [19]

Cc1occc(=O)c1OC(=O)C(C)C
inactive: Potency [1] | Potency [2] | Potency [3] | max response [4] -0.202% | Potency [5] | Potency [6] | Potency [7] | Potency [8] | Potency [9] | Potency [10] | Potency [11] | Potency [12] | Potency [13] | Potency [14] | Potency [15] | Potency [16] | Potency [17] | Potency [18] | Potency [19]

c1cc(C(c2ccc(OCC3CO3)cc2)C(c2ccc(OCC3CO3)cc2)c2ccc(OCC3CO3)cc2)ccc1OCC1CO1 (centres undefined)
inactive: Potency [1] | Potency [2] | Potency [3] | max response [4] -1.63% | Potency [5] | Potency [6] | Potency [20] | Potency [8] | Potency [9] | Potency [11] | Potency [12] | Potency [13] | Potency [15] | Potency [16] | Potency [17] | Potency [18] | Potency [19]

CCN1CCCC1CNC(=O)c1cc(S(=O)(=O)CC)c(N)cc1OC (centres undefined)
inactive: Potency [1] | Potency [2] | Potency [3] | max response [4] 2.04% | Potency [5] | Potency [6] | Potency [7] | Potency [8] | Potency [9] | Potency [10] | Potency [11] | Potency [12] | Potency [13] | Potency [15] | Potency [16] | Potency [17] | Potency [18] | Potency [19]

CN(C)c1ccc2nc3ccc(=[N+](C)C)cc-3sc2c1
inactive: Potency [1] | Potency [5] | Potency [6] | Potency [7] | Potency [8] | Potency [9] | Potency [10] | Potency [11] | Potency [12] | Potency [13] | Potency [17] | Potency [18] | Potency [19]
active: Potency [2] 2.97 µM and 3.09 µM and 2.68 µM | Potency [3] 9.39 µM and 19.5 µM and 19 µM | Potency [4] 1.67 µM and 1.55 µM and 2.68 µM | Potency [15] 2.36 µM and 2.19 µM and 2.68 µM | Potency [16] 2.97 µM and 2.75 µM and 3.01 µM

O=C(OCc1ccccc1)c1ccc(O)cc1
49 µM (active) and inactive: Potency [8] | Potency [12]
inactive: Potency [1] | Potency [2] | Potency [3] | max response [4] -24.2% | Potency [5] | Potency [6] | Potency [7] | Potency [9] | Potency [10] | Potency [11] | Potency [13] | Potency [14] | Potency [15] | Potency [16] | Potency [17] | Potency [19]

C=CC(=O)OCCCCCCCC
inactive: Potency [1] | Potency [2] | Potency [3] | max response [4] 3.71% | Potency [5] | Potency [6] | Potency [8] | Potency [9] | Potency [10] | Potency [11] | Potency [12] | Potency [13] | Potency [14] | Potency [15] | Potency [16] | Potency [17] | Potency [18] | Potency [19]

Nc1ccc2cc3ccccc3cc2c1
inactive: Potency [1] | Potency [2] | Potency [3] | max response [4] -15.8% and 6.47% | Potency [5] | Potency [6] | Potency [7] | Potency [8] | Potency [9] | Potency [10] | Potency [11] | Potency [12] | Potency [13] | Potency [14] | Potency [15] | Potency [16] | Potency [17] | Potency [18] | Potency [19]
